Test results reported in PubChem BioAssay.
Calls of active or inactive are those of the source.

Key:
[1] = compounds binding Alexa647 anti-His antibody – biochemical, small-molecule microarray, 635 nm fluorescence, artefact control for SMM control protein annotation, primary screen (AID 1128); settings: higher = more signal;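 further: score merges feature fluorescence with signal-to-noise for each printed compound spot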
[2] = system: Human papillomavirus type 1a E7 protein (residues 1-88); experiment: HPV1a E7 small-molecule binders, primary screen, biochemical, small-molecule microarray, residues 1-88, 635 nm (AID 1129); settings: small-molecule microarray binding, fluorescence 635 nm; higher = more signal
[3] = biological target: Focal adhesion kinase 1 (Homo sapiens) (UniProt Q05397); experiment: PTK2 protein binding on printed compound slides – biochemical, small-molecule microarray, 635/667 nm fluorescence, BSA, DTT, primary screen (AID 1130); settings: 635 nm fluorescence, higher = more signal;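 further: composite of spot emission at 667 nm and signal to noise over triplicate slides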
[4] = system: Fibrinogen (Alexa647-labelled); experiment: Alexa647-fibrinogen binding to printed small molecules – biochemical, small-molecule microarray, 635/667 nm fluorescence, artefact control for SMM control-protein annotation, profiling panel (AID 1131); settings: fibrinogen-A647 binding fluorescence, higher = more signal;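 further: z-score merges 667 nm fluorescence with per-spot signal-to-noise over triplicate slides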
[5] = biological target: Follistatin (Homo sapiens) (UniProt P19883); experiment: FST protein binding to printed compounds – biochemical, small-molecule microarray, 635/667 nm fluorescence, primary screen (AID 1132); settings: 635 nm fluorescence, higher = more signal
[6] = biological target: Fibroblast growth factor 2 (Homo sapiens) (UniProt P09038); experiment: basic fibroblast growth factor binding to printed compounds – biochemical, small-molecule microarray, 635/667 nm fluorescence, primary screen (AID 1133); settings: FGF2, fluorescence 635/667, higher = more signal
[7] = JC-1 mitochondrial potential readout, lung cancer cells – cell-based, A549, JC-1 fluorescence, basal, 24 h, 100 nL, profiling panel (AID 1138); settings: higher = more signal;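 further: A549 lung adenocarcinoma cells under basal conditions with no added stimulus; test concentration not given here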
Lefty1 = Lefty1 protein binding to printed compounds – biochemical, small-molecule microarray, 635/667 nm fluorescence, primary screen (AID 1139); settings: fluorescence 635/667, higher = more signal
[8] = system: wheat germ agglutinin (Triticum aestivum), Alexa647-labelled; experiment: Alexa647-WGA lectin binding to printed small molecules – biochemical, small-molecule microarray, 635/667 nm fluorescence, artefact control for SMM control-protein annotation, profiling panel (AID 1140); settings: WGA-A647 binding, 635 nm fluorescence, higher = more signal;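 further: score merges 667 nm feature emission with signal to noise over triplicate slides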
[9] = biological target: Luciferin 4-monooxygenase (Photinus pyralis) (UniProt P08659); experiment: inhibition of purified Photinus pyralis luciferase – biochemical, luminescence, purified enzyme, 2006 set, primary screen (AID 1141); settings: purified firefly luciferase, SteadyGlo luminescence, 30 min; higher = more signal, called active from +8 up or from −8 down;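 further: cell-free assay with purified firefly luciferase at 100 ng per well in PBS; test concentration not given here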
Chain of Luciferin 4-monooxygenase (Photinus pyralis) (P08659 whole entry, looked up): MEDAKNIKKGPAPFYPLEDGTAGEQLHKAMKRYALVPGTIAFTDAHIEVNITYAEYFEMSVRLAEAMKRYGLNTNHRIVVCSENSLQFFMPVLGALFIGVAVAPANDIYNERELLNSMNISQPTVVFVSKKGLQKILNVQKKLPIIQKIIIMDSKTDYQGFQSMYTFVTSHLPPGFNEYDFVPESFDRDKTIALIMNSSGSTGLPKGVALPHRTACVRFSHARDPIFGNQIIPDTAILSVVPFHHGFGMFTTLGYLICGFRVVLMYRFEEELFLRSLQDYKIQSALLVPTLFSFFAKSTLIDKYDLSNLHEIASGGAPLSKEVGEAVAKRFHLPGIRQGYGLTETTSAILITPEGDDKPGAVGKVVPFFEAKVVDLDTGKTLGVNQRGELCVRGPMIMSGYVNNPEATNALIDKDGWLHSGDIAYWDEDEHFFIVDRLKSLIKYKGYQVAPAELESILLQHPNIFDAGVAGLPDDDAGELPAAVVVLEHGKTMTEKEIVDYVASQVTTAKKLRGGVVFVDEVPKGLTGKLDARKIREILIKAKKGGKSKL

Chain of Focal adhesion kinase 1 (Homo sapiens) (Q05397 whole entry, looked up): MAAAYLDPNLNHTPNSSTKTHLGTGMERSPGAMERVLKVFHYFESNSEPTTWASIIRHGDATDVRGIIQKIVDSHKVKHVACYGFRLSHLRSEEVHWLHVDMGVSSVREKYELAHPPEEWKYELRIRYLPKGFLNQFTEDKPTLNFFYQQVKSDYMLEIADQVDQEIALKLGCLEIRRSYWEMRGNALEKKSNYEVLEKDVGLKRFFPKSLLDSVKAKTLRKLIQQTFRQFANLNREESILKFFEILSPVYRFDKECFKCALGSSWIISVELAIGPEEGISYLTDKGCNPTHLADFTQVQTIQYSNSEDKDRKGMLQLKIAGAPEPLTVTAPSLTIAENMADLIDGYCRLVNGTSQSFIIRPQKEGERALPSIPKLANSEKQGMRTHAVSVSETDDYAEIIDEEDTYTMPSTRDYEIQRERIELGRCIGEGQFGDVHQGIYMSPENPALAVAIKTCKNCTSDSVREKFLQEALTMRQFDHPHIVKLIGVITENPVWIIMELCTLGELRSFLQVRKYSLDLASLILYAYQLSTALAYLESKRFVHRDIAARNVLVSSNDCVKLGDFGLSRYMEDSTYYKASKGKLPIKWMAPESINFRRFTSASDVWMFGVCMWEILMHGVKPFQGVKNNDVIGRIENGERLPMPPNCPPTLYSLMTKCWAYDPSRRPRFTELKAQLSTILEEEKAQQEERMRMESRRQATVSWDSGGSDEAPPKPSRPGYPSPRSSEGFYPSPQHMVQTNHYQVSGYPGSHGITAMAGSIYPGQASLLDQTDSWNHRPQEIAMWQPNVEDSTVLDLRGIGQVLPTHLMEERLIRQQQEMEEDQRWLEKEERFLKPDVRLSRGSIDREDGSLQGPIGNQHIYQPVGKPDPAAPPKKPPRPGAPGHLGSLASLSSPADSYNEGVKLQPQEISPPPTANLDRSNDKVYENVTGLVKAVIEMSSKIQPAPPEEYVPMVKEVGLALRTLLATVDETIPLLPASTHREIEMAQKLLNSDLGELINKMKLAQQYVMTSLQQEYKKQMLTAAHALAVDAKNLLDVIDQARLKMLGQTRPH
Chain of Fibroblast growth factor 2 (Homo sapiens) (P09038 whole entry, looked up): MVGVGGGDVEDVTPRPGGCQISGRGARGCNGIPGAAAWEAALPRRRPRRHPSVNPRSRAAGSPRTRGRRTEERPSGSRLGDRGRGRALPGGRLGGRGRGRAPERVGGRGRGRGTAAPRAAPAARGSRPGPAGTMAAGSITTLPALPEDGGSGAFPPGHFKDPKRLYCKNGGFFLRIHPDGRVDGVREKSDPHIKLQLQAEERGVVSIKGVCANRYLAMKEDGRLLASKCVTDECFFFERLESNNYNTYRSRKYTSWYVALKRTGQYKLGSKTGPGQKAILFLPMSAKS
Chain of Follistatin (Homo sapiens) (P19883 whole entry, looked up): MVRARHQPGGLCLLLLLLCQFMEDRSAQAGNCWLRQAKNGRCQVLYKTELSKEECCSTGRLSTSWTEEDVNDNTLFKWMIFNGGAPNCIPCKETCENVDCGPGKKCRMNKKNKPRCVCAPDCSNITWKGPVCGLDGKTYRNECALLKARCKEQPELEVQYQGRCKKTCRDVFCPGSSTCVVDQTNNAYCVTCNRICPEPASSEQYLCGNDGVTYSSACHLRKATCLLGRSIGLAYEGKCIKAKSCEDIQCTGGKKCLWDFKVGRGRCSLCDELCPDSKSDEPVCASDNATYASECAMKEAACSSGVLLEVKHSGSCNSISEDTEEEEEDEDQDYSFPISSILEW

SMILES | composite z-score [1] | composite z-score [2] | composite z-score [3] | composite z-score [4] | composite z-score [5] | composite z-score [6] | z-score [7] | composite z-score (Lefty1) | composite z-score [8] | z-score [9]
COC(=O)[C@@H]1CC[C@H](C)[C@@H](c2ccc(C)cc2)N1C(=O)c1ccc(C=NOC[C@@H](C)[C@H](OCc2ccccc2)C(C)C)cc1 | 0.336 | 0.673 | 0.936 | 0.857 | 0.915 | 0.698 | 1.26 | 0.799 | 0.37 | -1.46 (inactive)
C#CCCCON=C1C[C@@H](O)[C@@H](O)[C@@H]2[C@@H]3C(=O)N(c4ccc(F)cc4F)C(=O)[C@@H]3CC[C@H]12 | 0.968 | 1.02 | 0.208 | 0.894 | 0.424 | 0.322 | 0.0852 | 0.662 | 0.0156 | 0.573 (inactive)
CCOC(=O)NN=C1C[C@@H](O)[C@@H](O)[C@@H]2[C@@H]3C(=O)N(c4cccc(Oc5ccccc5)c4)C(=O)[C@@H]3CC[C@H]12 | 0.141 | 0.34 | 0.0494 | 0.641 | 0.519 | 0.374 | 0.471 | 0.365 | 0.01 | -0.219 (inactive)
CC(CCN1CCCc2nc(C)c(C)cc21)=NOC(C)CN1CCCCc2nc(C)c(C)cc21 (stereo not given) | 0.363 | 1.2 | 0.687 | 0.567 | 1.27 | 0.785 | 0.539 | 0.91 | 0.829 | -0.0922 (inactive)
CO[C@H]1COC(=O)CC=C[C@@H](C)[C@H](OC)COC(=O)[C@@H]2CCCN2C(=O)CC=C[C@@H]1C | 0.118 | -0.834 | -0.145 | -1.02 | 1.39 | 1.01 | 0.0624 | 1.57 | -0.483 | -0.813 (inactive)
CCOC(=O)[C@H](CC(C)C)NC(=O)CCC1CC(OC(=O)NCCc2ccc(F)cc2)CC2(CCCC(COC(=O)NCCC(C)C)O2)O1 (stereo not given in full) | 1.79 | 0.0471 | 0.459 | 0.818 | 0.601 | 0.0263 | 0.427 | 0.304 | 0.421 | 0.403 (inactive)
CCc1cc2c(nc1CC)CCN(CCC(C)=NO[C@@H](C)c1cn([C@H](CO)Cc3ccccc3)nn1)C2 | 1.62 | -0.452 | -0.0908 | 0.996 | 0.595 | 0.0391 | 2.07 | 0.529 | 0.307 | -0.896 (inactive)
CC(CCN1CCCCc2nc(C)c(C)cc21)=NO[C@H](C)c1cn([C@H](CO)Cc2ccccc2)nn1 | 0.566 | -0.556 | -0.0044 | 0.339 | 0.965 | 1.01 | 0.0726 | 1.08 | -0.154 | -1.09 (inactive)
COc1ccc(O[C@@H]2[C@H](O)CO[C@H]2C=Cc2ccccc2)cc1 | 0.326 | -0.437 | 0.051 | 0.173 | -0.117 | 0.117 | 1.66 | -0.208 | 0.0385 | -1.69 (inactive)
CC(C)CON=C1C[C@@H](O)[C@@H](O)[C@@H]2[C@@H]3C(=O)N(Cc4ccc5c(c4)OCO5)C(=O)[C@@H]3CC[C@H]12 | 0.193 | 0.689 | 0.0874 | 0.237 | 0.707 | 0.914 | -0.72 | 0.831 | -0.0178 | 1.26 (inactive)
CC(C)CCN1CCc2nc(COc3ccccc3)c3c(c2C1)CO[C@@H](C)C3 | 0.683 | 0.132 | 0.233 | 0.602 | 0.0413 | -0.0961 | 1.71 | 0.0377 | 0.451 | -0.781 (inactive)
CCOC(=O)[C@H](CC(C)C)NC(=O)CCC1CC(OC(=O)NCc2cccc3ccccc23)CC2(CCCC(COC(=O)NCc3ccncc3)O2)O1 (stereo not given in full) | 0.894 | 1.19 | 0.0121 | 0.839 | 0.768 | 1.58 | 1.42 | 1.01 | 0.725 | 0.301 (inactive)
C#CCCCON=C1C[C@@H](O)[C@@H](O)[C@@H]2[C@@H]3C(=O)N(C(C)(C)C)C(=O)[C@@H]3CC[C@@H]12 | -0.331 | -0.175 | 0.324 | 0.139 | -1.54 | -0.92 | -0.289 | -1.28 | 0.171 | 0.648 (inactive)
CON=Cc1ccc(C(=O)N2[C@H](c3ccc(C)cc3)[C@@H](C)CC[C@H]2C(=O)OC)cc1 | 2.72 | 0.73 | -0.176 | 0.53 | 0.419 | 0.412 | -0.0876 | 0.595 | 0.112 | -1.06 (inactive)
O=C1C[C@@H](O)[C@@H](O)[C@@H]2[C@@H]3C(=O)N(Cc4ccccc4)C(=O)[C@@H]3CC[C@@H]12 | 0.467 | 0.789 | 0.0901 | 0.547 | 0.892 | 0.895 | -0.305 | 0.551 | 0.0697 | -0.0665 (inactive)
COc1ccc(COC(=O)NN=C2C[C@@H](O)[C@@H](O)[C@@H]3[C@@H]4C(=O)N(c5cccc(Oc6ccccc6)c5)C(=O)[C@@H]4CC[C@@H]23)cc1 | 0.177 | -0.181 | -0.0032 | 0.238 | -0.823 | -0.415 | -0.201 | -0.282 | 0.485 | 0.891 (inactive)
CCOC(=O)[C@H](CC(C)C)NC(=O)CCC1CC(OC(=O)NCCc2ccc(F)cc2)CC2(CCCC(COC(=O)NCC(c3ccccc3)c3ccccc3)O2)O1 (stereo not given in full) | 0.59 | 0.749 | 0.097 | 0.874 | 0.678 | 0.533 | -0.642 | 0.875 | 0.737 | 0.897 (inactive)
